Data taken from PubChem BioAssay AID504444 (National Center for Advancing Translational Sciences (NCATS), 2011).
In all, about 360,000 compounds went through this assay and about 7,500 (2.1%) were called active. Where a call stands in place of a potency, no number is given. Roughly 20% stayed inconclusive and do not appear here. Many of the other results were omitted from the sample, so actives are more common in it than they were. Unmarked numbers belong to inactive results. The call rests on the fitted dose curve; in most records, active means well fitted inhibition curve with a large enough effect; inconclusive means small, poorly fitted or top-dose-only effect, or effect the other way; inactive means flat fitted curve, though single readings scatter.

Test: Nrf2 qHTS screen for inhibitors; further: nearly all actives have a fitted effect of over 60% in size
Settings: A549 ARE-Fluc reporter, luciferase luminescence, 18-24 h; series mostly up to 46 µM
Outline: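 Reporter: ARE-Fluc in A549. Exposure: 18-24 h, 37 °C, 5% CO2, 5% FBS OPTI-MEM. Readouts: fluorescent cytotoxicity (CellTiter-Fluor), then luminescent Nrf2 signal after BugLite.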
Potency means the concentration at half of the fitted maximal effect.

**Q.** Which Potency does the source give for `COc1ccc(N(C)C(=O)CCS(=O)(=O)c2cccc3nsnc23)cc1` here?
**A.** Its Potency is “inactive”.

**Q.** Which activity change, negative = inhibition does the source give for `CCC(=O)N1CCc2cc(Br)cc(S(=O)(=O)CCC(=O)NCCc3ccc(OC)c(OC)c3)c21` here?
**A.** The activity change, negative = inhibition was 5.45% [at 9.27 µM].

**Q.** With `Cc1ccc(S(=O)(=O)c2cc3c(=O)n4cccc(C)c4nc3n(CCc3ccccc3)c2=N)cc1C` as the compound, how does the Potency read?
**A.** Its Potency is “inactive”.

**Q.** With `O=C(NCCS(=O)(=O)NCc1ccc(F)cc1)c1ccccc1` as the compound, how does the Potency read?
**A.** The Potency was “inactive”.

**Q.** Which Potency does the source give for `COc1ccc(NS(=O)(=O)c2ccc(C(=O)Nc3c(C)n(C)n(-c4ccccc4)c3=O)cc2)cc1` here?
**A.** The Potency was “inactive”.

**Q.** Which Potency does the source give for `O=C(CCC(=O)N1CCN(S(=O)(=O)c2ccc(Cl)cc2)CC1)NCc1cccc(C(F)(F)F)c1` here?
**A.** Its Potency is 8.2 µM (active).

**Q.** With `O=C(NCCCO)c1nn(-c2ccc(Cl)cc2)nc1CO` as the compound, how does the Potency read?
**A.** Its Potency is “inactive”.

**Q.** For `Cc1ccc(C)n1NC(=O)c1ccc([N+](=O)[O-])cc1`, which Potency is on record?
**A.** The Potency was “inactive”.

**Q.** For `CC(=O)Nc1ccc(NC(=O)C2CCCN(S(=O)(=O)c3ccc(Cl)cc3)C2)cc1` (stereo unspecified), which Potency is on record?
**A.** Its Potency is “inactive”.

**Q.** For `CCOC(=O)C1CCCN(C(=O)C2CCN(S(=O)(=O)c3ccc(Cl)c(C(F)(F)F)c3)CC2)C1` (stereo unspecified), which Potency is on record?
**A.** Its Potency is “inactive”.

**Q.** Which Potency does the source give for `COc1cc(/C=N/Nc2nc3ccccc3s2)ccc1O` here?
**A.** Its Potency is “inactive”.

**Q.** Which Potency does the source give for `Cc1ccc(C)c(N2CCN(CCCNC(=O)Nc3ccc(Cl)cc3)CC2)c1` here?
**A.** Its Potency is “inactive”.

**Q.** For `CC(=O)c1nc2ccccc2n1Cc1ccccc1`, which Potency is on record?
**A.** The Potency was “inactive”.

**Q.** Which Potency does the source give for `Cc1ccc(-c2nc3cccc(C)n3c2Nc2ccc3c(c2)OCCO3)cc1` here?
**A.** Its Potency is “inactive”.

**Q.** For `Oc1ccc(-n2nnnc2SCc2c(F)cccc2Cl)cc1`, which Potency is on record?
**A.** Its Potency is “inactive”.

**Q.** For `CCN1CCc2nc3sc(C(=O)Nc4ccccc4OC(F)(F)F)c(N)c3cc2C1`, which Potency is on record?
**A.** Its Potency is “inactive”.

**Q.** For `Cc1ccccc1NC(=O)NNC(=O)OC(C)(C)C`, which Potency is on record?
**A.** Its Potency is “inactive”.

**Q.** For `Cc1oc(C)c2c(=O)cc(-c3ccc4c(c3)OCO4)cc(OC(=O)c3ccc(Cl)cc3)c12`, which Potency is on record?
**A.** Its Potency is “inactive”.

**Q.** For `O=C(C[C@H]1C[C@H](C(=O)N2CCOCC2)[C@@]2(CCC3CCCC3)c3[nH]c4ccc(Cl)cc4c3CCN2C1=O)NCc1ccco1`, which Potency is on record?
**A.** The Potency was 20.6 µM (active).

**Q.** Which Potency does the source give for `O=C(Cn1c(=O)n(Cc2cccs2)c(=O)c2cccnc21)Nc1ccc(F)cc1` here?
**A.** Its Potency is “inactive”.

**Q.** For `COc1ccc(-c2ccc3c(c2)[C@@H]2C[C@H](N(C)S(=O)(=O)c4ccccc4)[C@H]([C@H](C)O)C(=O)N2CC3)cc1`, which Potency is on record?
**A.** The Potency was “inactive”.

**Q.** Which Potency does the source give for `O=C(Nc1ccc(S(=O)(=O)N2CCC(c3nc4ccccc4s3)CC2)cc1)c1ccccc1F` here?
**A.** Its Potency is “inactive”.

**Q.** For `CCC(=O)Nc1c(S(=O)(=O)c2ccccc2)c2nc3ccccc3nc2n1Cc1ccccc1`, which Potency is on record?
**A.** The Potency was 14.6 µM (active).

**Q.** Which activity change, negative = inhibition does the source give for `COc1ccccc1NC(=O)c1sc2nc(C)c(C(=O)Nc3ccc(Cl)cc3)c(-c3ccc(Br)cc3)c2c1N` here?
**A.** Its activity change, negative = inhibition is 6.36% [at 9.27 µM].

**Q.** Which Potency does the source give for `O=C(N/N=C/c1ccccn1)c1cccc(NC(=O)c2ccc(Cl)cc2)c1` here?
**A.** The Potency was 23.1 µM (active).

**Q.** Which Potency does the source give for `N/C(=N\S(=O)(=O)c1cc(C(F)(F)F)cc(C(F)(F)F)c1)c1cccs1` here?
**A.** Its Potency is 20.6 µM (active).

**Q.** For `COc1cc(OC)cc(C(=O)Nc2ccc(S(=O)(=O)Nc3cc(C)on3)cc2)c1`, which Potency is on record?
**A.** Its Potency is “inactive”.

**Q.** Which Potency does the source give for `CN1CCN(S(=O)(=O)c2cccc(C(=O)O)c2)CC1` here?
**A.** Its Potency is “inactive”.

**Q.** Which Potency does the source give for `Cc1cccc(C(CC(=O)NCC2(c3ccccc3)CCCC2)c2ccccc2)c1O` (stereo unspecified) here?
**A.** Its Potency is 14.6 µM (active).

**Q.** With `O=C(Cc1ccc(NC(=O)C2CCCN(C(=O)CCc3ccccc3)C2)cc1)Nc1ccc(C(=O)N2CCOCC2)cc1` (stereo unspecified) as the compound, how does the Potency read?
**A.** Its Potency is “inactive”.

**Q.** For `COc1ccc(/C=N/NS(=O)(=O)c2ccc(NC(C)=O)cc2)cc1`, which Potency is on record?
**A.** Its Potency is “inactive”.

**Q.** With `CCN(CC)CCCC(C)n1c2nc(=O)[nH]c(=O)c-2nc2cc(Cl)ccc21` (stereo unspecified) as the compound, how does the Potency read?
**A.** Its Potency is 20.6 µM (active).

**Q.** Which Potency does the source give for `CC(C)n1ncc2c(C(=O)NCc3ccccc3CN(C)C)cc(C3CC3)nc21` here?
**A.** Its Potency is “inactive”.

**Q.** With `Cc1ccc(NC(=O)c2ccc(Cl)nc2)cc1S(=O)(=O)N1CCOCC1` as the compound, how does the Potency read?
**A.** Its Potency is “inactive”.

**Q.** Which Potency does the source give for `Cc1ccc(S(=O)(=O)N2CCN(C(=O)Cn3c(=O)cnc4ccccc43)CC2)c(C)c1` here?
**A.** Its Potency is “inactive”.

**Q.** For `COc1ccc(N(C)S(=O)(=O)c2cccc3nsnc23)cc1`, which Potency is on record?
**A.** Its Potency is “inactive”.

**Q.** With `Cc1ccc(O)c(NC(=O)CCS(=O)(=O)c2nc(-c3ccc4c(c3)OCO4)cc(C(F)(F)F)n2)c1` as the compound, how does the activity change, negative = inhibition read?
**A.** The activity change, negative = inhibition was 8.08% [at 9.27 µM].

**Q.** With `COc1ccc(C(CNC(=O)c2cccc(S(=O)(=O)Nc3ccccc3Cl)c2)N2CCOCC2)cc1` (stereo unspecified) as the compound, how does the Potency read?
**A.** The Potency was 18.4 µM (active).

**Q.** For `Cc1nc(N2CCC(C)CC2)c2c(C)c(C(=O)Nc3cc(F)ccc3C)sc2n1`, which Potency is on record?
**A.** The Potency was “inactive”.

**Q.** With `OCCNc1ncnc2oc(-c3ccco3)c(-c3ccco3)c12` as the compound, how does the Potency read?
**A.** Its Potency is “inactive”.

**Q.** Which Potency does the source give for `CCOc1ccc(NC(=O)CCC(=O)N2CC(C)Oc3ccc(C)cc32)cc1` (stereo unspecified) here?
**A.** The Potency was “inactive”.

**Q.** With `O=C(NCc1ccc(F)cc1)c1ccc(Cn2c(SCc3ccc(F)cc3)nc3cccnc32)cc1` as the compound, how does the Potency read?
**A.** Its Potency is “inactive”.

**Q.** Which Potency does the source give for `OC(COc1ccccc1)CN1CCN(c2cccc(Cl)c2)CC1` (stereo unspecified) here?
**A.** Its Potency is “inactive”.

**Q.** For `COc1ccc(C2=Nn3c(nnc3-c3ccccc3O)SC2)cc1`, which Potency is on record?
**A.** Its Potency is “inactive”.

**Q.** Which Potency does the source give for `COc1cccc(CNS(=O)(=O)c2ccc3c(c2)CC(C)N3C(C)=O)c1` (stereo unspecified) here?
**A.** Its Potency is “inactive”.

**Q.** For `CN(C)CCCN(C(=O)c1ccc(S(=O)(=O)N2CCCCCC2)cc1)c1nc2ccc(Br)cc2s1`, which Potency is on record?
**A.** Its Potency is 25.9 µM (active).

**Q.** For `O=C(N/N=C/c1ccc(OC(=O)c2ccccc2Cl)cc1)c1ccc(O)cc1`, which Potency is on record?
**A.** The Potency was “inactive”.

**Q.** With `COC(=O)c1ccccc1NC(=O)c1cnn(-c2ccc(F)cc2)c1-n1cccc1` as the compound, how does the Potency read?
**A.** The Potency was “inactive”.

**Q.** With `CC1=C(c2ccc(C)c(C)c2)S(=O)(=O)NC1=NCc1ccccc1Cl` as the compound, how does the Potency read?
**A.** Its Potency is 23.1 µM (active).

**Q.** With `O=C(c1ccc(C(F)(F)F)cc1)N1CCC(c2nc(-c3ccc(S(=O)(=O)N4CCCC4)cc3)no2)CC1` as the compound, how does the Potency read?
**A.** Its Potency is 7.31 µM (active).

**Q.** For `CCc1cc2c(-c3ccccc3)cc(=O)oc2c2c1OCN(Cc1ccc(C)cc1)C2`, which Potency is on record?
**A.** The Potency was “inactive”.

**Q.** Which Potency does the source give for `COc1cc(C(=O)NC2CCN(C)CC2)ccc1Nc1ncc2c(n1)N(C1CCC(O)CC1)CCC(=O)N2C` (stereo unspecified) here?
**A.** The Potency was “inactive”.

**Q.** For `O=C1c2ccccc2C(=O)C1c1ccccc1F`, which Potency is on record?
**A.** Its Potency is “inactive”.

**Q.** With `O=S(=O)(Nc1ccc2ccccc2c1)N1CCCCC1` as the compound, how does the Potency read?
**A.** The Potency was “inactive”.

**Q.** Which Potency does the source give for `O=C(O)c1ccccc1C(=O)Nc1nc(-c2ccccc2)cs1` here?
**A.** The Potency was “inactive”.

**Q.** Which Potency does the source give for `CCOc1ccc(NC(=O)CN2CCN(CC(=O)Nc3ccc(OC)cc3)CC2)cc1` here?
**A.** Its Potency is “inactive”.

**Q.** For `CC1CCN(C(=O)c2cc3nc(C4CC4)cc(C(F)(F)F)n3n2)CC1`, which Potency is on record?
**A.** Its Potency is 18.4 µM (active).

**Q.** Which Potency does the source give for `O=C(C1CCCN(S(=O)(=O)c2cccc3nonc23)C1)N1CCN(c2ccccc2F)CC1` (stereo unspecified) here?
**A.** The Potency was “inactive”.

**Q.** With `COc1ccc2c(c1)CCc1c(C(=O)Nc3cc(C)ccc3O)noc1-2` as the compound, how does the Potency read?
**A.** Its Potency is “inactive”.

**Q.** Which Potency does the source give for `COc1ccc(NS(=O)(=O)c2ccc(Oc3c(C#N)cccc3C#N)cc2)cc1` here?
**A.** Its Potency is 13 µM (active).

**Q.** Which Potency does the source give for `CC[C@]12c3[nH]c4cc(CCC(=O)N(C)C)ccc4c3CCN1C(=O)[C@@H](CC(=O)NCC13CC4CC(CC(C4)C1)C3)C[C@@H]2C(=O)N1CCN(C(=O)C2CC2)CC1` here?
**A.** Its Potency is “inactive”.
